Results filed as inconclusive are left out. Entries that show only a call come without a potency. Values without a mark were called inactive. Active and inactive are the calls of the source. The call rests on the fitted dose curve.
Biological target: Beta-2 adrenergic receptor (Homo sapiens) (UniProt P07550)
Test: Adrenergic beta2 receptor (ADRB2) small molecule agonists, cell-based qHTS assay (AID 1963593);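 further: CHO cells stably overexpressing human ADRB2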
Conditions: CHO-ADRB2 cells, cAMP HTRF, 30 min; series mostly up to 92.4 µM
Procedure, shortened: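 CHO cells stably over-expressing ADRB2 were plated overnight at 37C, then dosed with compounds plus a stimulation mix containing 100uM IBMX and 25uM Ro-20-1724 for 0.5hr at room temperature. cAMP was measured by HTRF competition, 1hr.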

Sequence of Beta-2 adrenergic receptor (Homo sapiens) (P07550 whole entry, looked up): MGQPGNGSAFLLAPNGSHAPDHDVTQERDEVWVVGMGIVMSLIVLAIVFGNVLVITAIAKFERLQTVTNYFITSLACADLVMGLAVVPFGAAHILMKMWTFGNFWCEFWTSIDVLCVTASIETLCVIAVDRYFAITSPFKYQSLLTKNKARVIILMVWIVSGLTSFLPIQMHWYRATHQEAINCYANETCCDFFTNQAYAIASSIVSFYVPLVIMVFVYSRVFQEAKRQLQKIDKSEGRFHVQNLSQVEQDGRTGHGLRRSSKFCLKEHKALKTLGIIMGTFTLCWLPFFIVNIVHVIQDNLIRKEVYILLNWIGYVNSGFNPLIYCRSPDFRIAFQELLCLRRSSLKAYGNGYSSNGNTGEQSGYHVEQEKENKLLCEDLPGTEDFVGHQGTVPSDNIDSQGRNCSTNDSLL

SMILES	Potency	activation
CC(=O)Oc1ccc(C(=C2CCCCC2)c2ccc(OC(C)=O)cc2)cc1	inactive	
CN(C)C(=O)COC(=O)Cc1ccc(OC(=O)c2ccc(N=C(N)N)cc2)cc1	inactive	
Cc1cc(-c2ccc(N=Nc3cc(S(=O)(=O)O)c4ccccc4c3N)c(C)c2)ccc1N=Nc1cc(S(=O)(=O)O)c2ccccc2c1N	inactive	
CCOC(=O)C1=C[C@]2(CC)CCCN3CCc4c(n1c1ccccc41)[C@@H]32	inactive	
O=C(O)COc1nn(Cc2ccccc2)c2ccccc12	inactive	
CC1(C)[C@@H](O)CC[C@]2(C)[C@H]3C(=O)C=C4[C@@H]5C[C@@](C)(C(=O)O)CC[C@]5(C)CC[C@@]4(C)[C@]3(C)CC[C@@H]12	inactive	
CCNc1nc(NC(C)CC)nc(OC)n1 (stereo unspecified)	inactive	
N#CCCCC(C#N)CCC#N (stereo unspecified)	inactive	
O=C(Cl)c1ccc(Cl)cc1Cl	inactive	
CC(=O)c1c(C)c([N+](=O)[O-])c(C(C)(C)C)c([N+](=O)[O-])c1C	inactive	
CCCCCCCCn1sc(Cl)c(Cl)c1=O	inactive	
Cc1c[nH]c(=S)[nH]c1=O	inactive	
NO	inactive	
CCN1CCOCC1	inactive	
C=CC(=C)CCC=C(C)C	inactive	
CN1CCN(c2cc3c(nn2)Oc2ccccc2N3C)CC1		4.93% [at 19 µM]
C=CC[N+]1([C@H]2C[C@H]3[C@@H]4CC[C@H]5C[C@H](OC(C)=O)[C@@H](N6CCCCC6)C[C@]5(C)[C@H]4CC[C@]3(C)[C@H]2OC(=O)CC)CCCCC1	inactive	
CCc1ccc(C(c2ccc(CC)cc2)C(Cl)Cl)cc1	inactive	

SMILES	Potency	activation
CCOc1nc2cccc(C(=O)OC(C)OC(=O)OC3CCCCC3)c2n1Cc1ccc(-c2ccccc2-c2nn[nH]n2)cc1 (stereo unspecified)	inactive	
O=[N+]([O-])c1ccc(Nc2ccc(Nc3ccccc3)c(S(=O)(=O)O)c2)c([N+](=O)[O-])c1	inactive	
O=[N+]([O-])c1ccc(O)cc1	inactive	
Cc1ccc(O)c(C(C)(C)C)c1	inactive	
CC1(C)O[C@@H]2C[C@H]3[C@@H]4CCC5=CC(=O)C=C[C@]5(C)[C@H]4[C@@H](O)C[C@]3(C)[C@]2(C(=O)CO)O1	inactive	
O=C1c2ccccc2C(=O)N1SC1CCCCC1	inactive	
Cc1cc(O)c2c(c1)C(=O)c1cc(O)cc(O)c1C2=O	inactive	
O=S(=O)(O)c1cc(S(=O)(=O)O)c2c(N=Nc3ccccc3)c(O)ccc2c1	inactive	
CCCCCCCCCCCCN1CCCC1=O	inactive	
COc1ccc(C(=O)c2ccc(C)cc2)c(O)c1	inactive	
NC(=S)NC(N)=S	inactive	
COc1cc(Nc2c(C#N)cnc3cc(OCCCN4CCN(C)CC4)c(OC)cc23)c(Cl)cc1Cl	inactive	
CCCCCCCC/C=C\CCCCCCCC(=O)N(C)CC(=O)O	inactive	
CCCCCCCCCCCCCCCCC(C(=O)O)C(O)(CC(=O)O)C(=O)O (stereo unspecified)	inactive	
COc1ccc(C(=O)/C(Br)=C\C(=O)O)cc1	inactive	
CC1=NN(c2cc(Cl)c(S(=O)(=O)O)cc2Cl)C(=O)C1N=Nc1ccc(S(=O)(=O)O)cc1 (stereo unspecified)	inactive	
Cc1ccc(N/N=c2\c(=O)cc/c(=N\Nc3ccc(S(=O)(=O)O)cc3)c2=O)c(C)c1	inactive	
Cc1cccc(C)c1NC(=O)CN1CCN(CCCC(c2ccc(F)cc2)c2ccc(F)cc2)CC1	inactive	
